In the supplement of paper PMC9262897, “Low-cost anti-mycobacterial drug discovery using engineered E. coli” (Nature Communications, 2022) one finds growth data, which are given here for four compounds.

Where a name gives a salt, the structure may show the parent alone. ± gives the standard deviation of the averaged measurements.

Holding throughout (assay): growth (OD600 after 10 h); higher = more growth (less inhibition)
Test [1] deals with E. coli TESEC Alr+ wild-type control. Conditions: compound 0.1 mM; raw OD600 reference: median of DMSO wells 0.241, cell-free background 0.041. As for the experimental part: (§1)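 TESEC Mtb Alr E. coli, or the Alr+ wild-type control, in 384-well plates with Prestwick library compounds at 0.1 mM and 1% DMSO, across arabinose induction levels of 1E3 to 1E7 nM. Growth is read as OD600 after 10 h at 37 °C in triplicate biological replicates.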

The test system of test [2] is E. coli TESEC Mtb Alr. The settings on record: compound 0.1 mM. As for the experimental part:
as §1

The next test relates to E. coli TESEC Mtb Asd. The settings on record: compound 0.1 mM. As for the experimental part: (§2)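 TESEC E. coli strains in which the native enzyme is deleted and replaced by arabinose-inducible Mtb Asd, DapB, CysH or TrpD, each grown in its selective medium. Strains were screened against the Prestwick library at 0.1 mM and 1% DMSO in 384-well format at low and high arabinose induction. Growth is read as OD600 after 10 h in triplicate.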

A further test deals with E. coli TESEC Mtb DapB. Conditions: compound 0.1 mM. The procedure: as §2
The subject of test [3] is E. coli TESEC Alr+ wild-type control. Conditions: compound 0.1 mM; raw OD600 reference: median of DMSO wells 0.49, cell-free background 0.052. As for the experimental part: (§3)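 TESEC Mtb Alr E. coli (ΔaraC ΔtolC ΔentC Δalr ΔdadX, arabinose-inducible Mtb Alr) or the Alr+ wild-type control strain, grown in defined M9-fructose medium without D-alanine in 96-well plates with Prestwick library compounds at 0.1 mM and 1% DMSO. Low Alr induction is 0.1 µM arabinose and high induction is 10 mM arabinose.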

Test [4] has as its system E. coli TESEC Mtb Alr. Conditions: compound 0.1 mM. As for the experimental part: as §3
The source holds these as a separate data set.

Where [5] appears, read: arabinose 1000 nM, raw OD600 reference: median of DMSO wells 0.294, cell-free background 0.041.
Setting [6] is: arabinose 10000 nM, raw OD600 reference: median of DMSO wells 0.264, cell-free background 0.041.
Where [7] appears, read: arabinose 100000 nM, raw OD600 reference: median of DMSO wells 0.201, cell-free background 0.041.
Setting [8] is: arabinose 1000000 nM, raw OD600 reference: median of DMSO wells 0.193, cell-free background 0.041.
The mark [9] stands for this setting: arabinose 10000000 nM, raw OD600 reference: median of DMSO wells 0.146, cell-free background 0.041.
Setting [10] is: arabinose induction (level): High, raw OD600 reference: median of DMSO wells 0.331, cell-free background 0.041.
Where [11] appears, read: arabinose induction (level): Low, raw OD600 reference: median of DMSO wells 0.417, cell-free background 0.041.
[12] abbreviates: arabinose induction (level): High, raw OD600 reference: median of DMSO wells […], cell-free background 0.041.
Setting [13] is: arabinose induction (level): Low, raw OD600 reference: median of DMSO wells 0.227, cell-free background 0.041.
The mark [14] stands for this setting: arabinose 100 nM, raw OD600 reference: median of DMSO wells 0.413, cell-free background 0.052.
Setting [15] is: arabinose 10000000 nM, raw OD600 reference: median of DMSO wells […], cell-free background 0.052.

Consider `O=C(O)Cc1cc(I)c(Oc2ccc(O)c(I)c2)c(I)c1` [Tiratricol, 3,3',5-triiodothyroacetic acid], for which the growth in test [1] came out at 0.0409 ± 0.00083; in the test on E. coli TESEC Mtb Alr [2] (setting [5]) it was 0.0428 ± 0.0019; with E. coli TESEC Mtb Alr [2] (setting [6]), 0.04123 ± 0.00021; in the test with E. coli TESEC Mtb Alr [2] (setting [7]), 0.0442 ± 0.0023; in the test on E. coli TESEC Mtb Alr [2] (setting [8]), 0.0408 ± 0.00017; in the test with E. coli TESEC Mtb Alr [2] (setting [9]), 0.0558 ± 0.002. The growth is 0.057 ± 0.0056 in the test on E. coli TESEC Mtb Asd (setting [10]); 0.06 ± 0.0072 with E. coli TESEC Mtb Asd (setting [11]); 0.0676 ± 0.0044 with E. coli TESEC Mtb DapB (setting [12]); 0.108 ± 0.09 in the test on E. coli TESEC Mtb DapB (setting [13]); 0.0593 ± 0.0022 in test [3]; 0.167 ± 0.087 with E. coli TESEC Mtb Alr [4] (setting [14]). Besides, in the test with E. coli TESEC Mtb Alr [4] (setting [15]), the growth came out at 0.05437 ± 0.00015.
For `C[C@H]1O[C@@H](O[C@H]2[C@@H](O)C[C@H](O[C@H]3[C@@H](O)C[C@H](O[C@H]4CC[C@@]5(C)[C@H](CC[C@@H]6[C@@H]5C[C@@H](O)[C@]5(C)[C@@H](C7=CC(=O)OC7)CC[C@]65O)C4)O[C@@H]3C)O[C@@H]2C)C[C@H](O)[C@@H]1O` [Digoxin], the growth worked out at 0.232 ± 0.0079 in test [1]; 0.282 ± 0.01 in the test on E. coli TESEC Mtb Alr [2] (setting [5]); 0.275 ± 0.0083 in the test on E. coli TESEC Mtb Alr [2] (setting [6]); 0.2 ± 0.0092 with E. coli TESEC Mtb Alr [2] (setting [7]); 0.176 ± 0.0061 in the test with E. coli TESEC Mtb Alr [2] (setting [8]); 0.136 ± 0.0037 in the test on E. coli TESEC Mtb Alr [2] (setting [9]). Further, the growth with E. coli TESEC Mtb Asd (setting [10]) is 0.28 ± 0.057; in the test with E. coli TESEC Mtb Asd (setting [11]), 0.413 ± 0.046; in the test with E. coli TESEC Mtb DapB (setting [12]) it was 0.196 ± 0.016; in the test with E. coli TESEC Mtb DapB (setting [13]), 0.236 ± 0.045; in test [3] it was 0.617 ± 0.038; in the test on E. coli TESEC Mtb Alr [4] (setting [14]) it was 0.414 ± 0.0055. Also, the growth in the test with E. coli TESEC Mtb Alr [4] (setting [15]) is 0.329 ± 0.044.
On to `CCCC(=O)Nc1ccc(OCC(O)CNC(C)C)c(C(C)=O)c1` (configuration not stated) [Acebutolol hydrochloride], for which the growth in test [1] was 0.239 ± 0.008; in the test with E. coli TESEC Mtb Alr [2] (setting [5]), 0.305 ± 0.011; in the test with E. coli TESEC Mtb Alr [2] (setting [6]), 0.257 ± 0.0087; with E. coli TESEC Mtb Alr [2] (setting [7]), 0.202 ± 0.014; in the test with E. coli TESEC Mtb Alr [2] (setting [8]), 0.174 ± 0.0073; with E. coli TESEC Mtb Alr [2] (setting [9]), 0.1572 ± 0.0014. Also, the growth was determined as 0.264 ± 0.04 with E. coli TESEC Mtb Asd (setting [10]); 0.413 ± 0.007 with E. coli TESEC Mtb Asd (setting [11]); 0.197 ± 0.025 in the test on E. coli TESEC Mtb DapB (setting [12]); 0.265 ± 0.067 with E. coli TESEC Mtb DapB (setting [13]); 0.46 ± 0.044 in test [3]; 0.411 ± 0.0058 in the test with E. coli TESEC Mtb Alr [4] (setting [14]). The same compound showed a growth with E. coli TESEC Mtb Alr [4] (setting [15]) of 0.354 ± 0.01.
Regarding `CC1CC(OC(=O)C(O)c2ccccc2)CC(C)(C)N1C` (configuration not stated) [Eucatropine hydrochloride], the growth is 0.245 ± 0.0073 in test [1]; 0.326 ± 0.015 in the test with E. coli TESEC Mtb Alr [2] (setting [5]); 0.282 ± 0.0064 with E. coli TESEC Mtb Alr [2] (setting [6]); 0.194 ± 0.0092 with E. coli TESEC Mtb Alr [2] (setting [7]); 0.191 ± 0.0054 in the test with E. coli TESEC Mtb Alr [2] (setting [8]); 0.156 ± 0.0098 in the test with E. coli TESEC Mtb Alr [2] (setting [9]). The growth with E. coli TESEC Mtb Asd (setting [10]) came out at 0.479 ± 0.008; in the test on E. coli TESEC Mtb Asd (setting [11]), 0.432 ± 0.065; in the test on E. coli TESEC Mtb DapB (setting [12]) it was 0.199 ± 0.033; with E. coli TESEC Mtb DapB (setting [13]) it was 0.227 ± 0.024; in test [3] it was 0.444 ± 0.029; with E. coli TESEC Mtb Alr [4] (setting [14]) it was 0.402 ± 0.014. This compound yielded a growth with E. coli TESEC Mtb Alr [4] (setting [15]) of 0.36 ± 0.016.
